From PubChem BioAssay (NCATS)
Inconclusive results are not listed. Calls of active or inactive are those of the source. Unless noted, calls follow the shape of the dose curve; as a rule, active = well fitted curve in the direction sought with a large enough effect; inconclusive = small, poorly fitted or top-dose-only effect, or another doubt; inactive = no such curve, though single readings can be large; an effect the other way counts as inactive or inconclusive.

Legend:
[1] = biological target: Lysosomal acid glucosylceramidase (Homo sapiens) (UniProt P04062); assay: Glucocerebrosidase-p2 (AID 348; in the data active = potency below about 10 µM; also: potency is read from the fitted curve at half-maximal effect); conditions: purified GBA, blue fluorogenic substrate, 40 min
Sequence of Lysosomal acid glucosylceramidase (Homo sapiens) (P04062 whole entry, looked up): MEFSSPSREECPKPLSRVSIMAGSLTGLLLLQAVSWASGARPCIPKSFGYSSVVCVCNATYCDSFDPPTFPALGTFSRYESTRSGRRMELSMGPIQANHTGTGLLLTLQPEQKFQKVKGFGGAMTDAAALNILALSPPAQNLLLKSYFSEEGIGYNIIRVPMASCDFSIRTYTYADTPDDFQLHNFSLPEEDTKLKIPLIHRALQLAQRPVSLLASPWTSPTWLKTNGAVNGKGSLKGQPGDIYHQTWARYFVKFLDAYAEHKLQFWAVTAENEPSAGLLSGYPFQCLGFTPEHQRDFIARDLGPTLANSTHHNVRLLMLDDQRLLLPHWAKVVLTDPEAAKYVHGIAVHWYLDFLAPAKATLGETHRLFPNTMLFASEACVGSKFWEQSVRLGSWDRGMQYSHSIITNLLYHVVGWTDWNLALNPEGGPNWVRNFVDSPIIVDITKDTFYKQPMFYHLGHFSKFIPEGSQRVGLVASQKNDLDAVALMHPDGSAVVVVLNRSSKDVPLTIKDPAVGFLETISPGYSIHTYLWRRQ
Outline: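 Compounds titrated from 0.6 nM upwards against 0.2 nM enzyme in pH 5.9 citric acid/KH2PO4, taurocholate, tween-20; blue fluorogenic substrate 80 uM, 40 min room temperature, stopped and read Ex 365/Em 440 for AC50.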

[2] = AP1 Signaling Pathway (AID 357; active = well fitted curve in either direction with a large enough effect, not every such curve was filed as active;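 also: ME-180 reporter cells stimulated with EGF at its EC50 level; % is scaled to controls: 0 for no effect and ±100 for the full control effect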); conditions: ME-180 AP-1-bla reporter, EGF-induced, beta-lactamase ratio, 5 h; at 7.69 µM (top of the series) unless noted
Outline: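 Cells are seeded overnight, exposed to compound titrations and an EC50 level of EGF for 5 hours at 37 °C, then loaded with CCF4 dye for 2.5 hours. Beta-lactamase activity under the AP-1 element is read as a blue/green ratio.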

[3] = biological target: Cytochrome P450 1A2 (Homo sapiens) (UniProt P05177); assay: p450-cyp1a2 (AID 410; calls by dose curve; also: potency is read from the fitted curve at half-maximal effect); conditions: recombinant CYP1A2, luciferin-ME demethylation, luminescence; series mostly up to 57 µM
Sequence of Cytochrome P450 1A2 (Homo sapiens) (P05177 whole entry, looked up): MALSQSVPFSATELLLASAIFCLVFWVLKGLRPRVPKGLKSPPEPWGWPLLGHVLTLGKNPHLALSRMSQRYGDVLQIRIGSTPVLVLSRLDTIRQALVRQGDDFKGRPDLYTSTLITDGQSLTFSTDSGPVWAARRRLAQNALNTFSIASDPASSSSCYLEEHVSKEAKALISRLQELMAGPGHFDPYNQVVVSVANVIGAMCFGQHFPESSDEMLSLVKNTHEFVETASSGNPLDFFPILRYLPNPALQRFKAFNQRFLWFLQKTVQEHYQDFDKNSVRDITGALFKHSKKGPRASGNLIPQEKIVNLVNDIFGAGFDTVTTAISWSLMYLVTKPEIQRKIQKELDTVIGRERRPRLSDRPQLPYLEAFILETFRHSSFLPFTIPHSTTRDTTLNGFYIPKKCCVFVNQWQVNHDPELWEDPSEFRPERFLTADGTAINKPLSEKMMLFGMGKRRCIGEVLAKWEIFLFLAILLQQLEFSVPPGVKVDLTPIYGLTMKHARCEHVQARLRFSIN
Outline: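 Human CYP1A2 (20nM) demethylated Luciferin-ME at its Km (100uM) in 100mM KPO4. After 10 min compound preincubation, NADPH regeneration ran the reaction 60 min at room temperature. Luciferin was read by luminescence, normalized to 57 uM furafylline.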

[4] = Stat Signaling Pathway (AID 446; active = well fitted curve in either direction with a large enough effect, not every such curve was filed as active;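 also: ME-180 cervical cancer cells given 40 pM IL-6 alongside compound; SIE-controlled beta-lactamase reporter measured as 460/530 nm FRET emission ratio; % is scaled to controls: 0 for no effect and ±100 for the full control effect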); conditions: ME-180 SIE beta-lactamase reporter, IL-6 stimulated, 5 h; series mostly up to 7.69 µM
Outline: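 Screening format detects activators and inhibitors alike: ME-180 SIE-bla cells stimulated at 40 pM IL-6 for 5 hrs with compound, then dual-emission beta-lactamase read at 405 nm excitation.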

[5] = biological target: Glucocorticoid receptor (Homo sapiens) (UniProt P04150); assay: GR-EFC Redistribution (AID 451; calls by dose curve; also: potency is read from the fitted curve at half-maximal effect); conditions: CHO-K1 GR-EFC translocation, beta-gal luminescence, 2 h
Sequence of Glucocorticoid receptor (Homo sapiens) (P04150 whole entry, looked up, the tested form may be a part): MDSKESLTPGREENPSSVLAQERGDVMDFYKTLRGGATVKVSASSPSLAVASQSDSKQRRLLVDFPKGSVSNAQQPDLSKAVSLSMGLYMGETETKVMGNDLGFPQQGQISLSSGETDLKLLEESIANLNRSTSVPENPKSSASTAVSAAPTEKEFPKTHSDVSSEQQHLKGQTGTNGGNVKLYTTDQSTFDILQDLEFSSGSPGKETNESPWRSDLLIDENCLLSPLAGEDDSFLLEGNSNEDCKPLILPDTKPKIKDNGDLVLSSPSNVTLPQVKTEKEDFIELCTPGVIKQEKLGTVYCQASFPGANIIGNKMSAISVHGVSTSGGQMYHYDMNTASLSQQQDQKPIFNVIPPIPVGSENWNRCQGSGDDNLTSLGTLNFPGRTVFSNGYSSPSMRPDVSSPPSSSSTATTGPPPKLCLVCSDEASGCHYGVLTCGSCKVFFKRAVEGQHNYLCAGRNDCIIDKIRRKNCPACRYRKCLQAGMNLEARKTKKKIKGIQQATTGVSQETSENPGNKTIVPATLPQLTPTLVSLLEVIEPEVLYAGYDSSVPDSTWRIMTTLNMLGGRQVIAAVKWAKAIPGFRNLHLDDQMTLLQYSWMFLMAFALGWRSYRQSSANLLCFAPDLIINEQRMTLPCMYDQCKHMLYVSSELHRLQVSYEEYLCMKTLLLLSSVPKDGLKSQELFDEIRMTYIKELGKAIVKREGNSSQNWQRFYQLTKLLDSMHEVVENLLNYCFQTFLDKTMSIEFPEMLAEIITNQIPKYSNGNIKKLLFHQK
Outline: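 CHO-K1 cells expressing nuclear EA and GR-ED fragments of b-gal; compounds titrated up to 46 uM final, 2 h at 37 C. GR nuclear translocation read as complemented b-gal luminescence after 1 h RT detection.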

[6] = biological target: Mitogen-activated protein kinase 10 (Mus musculus) (UniProt Q61831); assay: JNK3 AlphaScreen Assay (AID 530; active = well fitted curve in either direction with a large enough effect, not every such curve was filed as active;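 also: kinase came from lysate of stimulated human HepG2 cells; signal reports phosphorylation of biotinylated GST-cJun 1-79 at Ser73 with 10 µM ATP; % is scaled to controls: 0 for no effect and ±100 for the full control effect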); conditions: JNK3 lysate, c-Jun phosphorylation; series mostly up to 57.1 µM
Outline: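 qHTS format: compounds tested as titrations against IL-1beta/TNF-alpha-activated HepG2 lysate JNK3 with biotin-GST-cJun substrate and 10 uM ATP at room temperature. Loss of anti-phospho-cJun AlphaScreen signal indicates inhibition.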

[7] = biological target: 3',5'-cyclic-AMP phosphodiesterase 4B (Homo sapiens) (UniProt Q07343); assay: qHTS Assay for Inhibitors of PDE-IV (AID 607; active = well fitted activation curve with a large enough effect in the main read-out, with a control signal flat, not every such curve was filed as active; also: % of control where 0% means no effect); conditions: HEK293 ACTOne CNG channel cells, membrane potential fluorescence; series mostly up to 22.9 µM
Sequence of 3',5'-cyclic-AMP phosphodiesterase 4B (Homo sapiens) (Q07343 whole entry, looked up): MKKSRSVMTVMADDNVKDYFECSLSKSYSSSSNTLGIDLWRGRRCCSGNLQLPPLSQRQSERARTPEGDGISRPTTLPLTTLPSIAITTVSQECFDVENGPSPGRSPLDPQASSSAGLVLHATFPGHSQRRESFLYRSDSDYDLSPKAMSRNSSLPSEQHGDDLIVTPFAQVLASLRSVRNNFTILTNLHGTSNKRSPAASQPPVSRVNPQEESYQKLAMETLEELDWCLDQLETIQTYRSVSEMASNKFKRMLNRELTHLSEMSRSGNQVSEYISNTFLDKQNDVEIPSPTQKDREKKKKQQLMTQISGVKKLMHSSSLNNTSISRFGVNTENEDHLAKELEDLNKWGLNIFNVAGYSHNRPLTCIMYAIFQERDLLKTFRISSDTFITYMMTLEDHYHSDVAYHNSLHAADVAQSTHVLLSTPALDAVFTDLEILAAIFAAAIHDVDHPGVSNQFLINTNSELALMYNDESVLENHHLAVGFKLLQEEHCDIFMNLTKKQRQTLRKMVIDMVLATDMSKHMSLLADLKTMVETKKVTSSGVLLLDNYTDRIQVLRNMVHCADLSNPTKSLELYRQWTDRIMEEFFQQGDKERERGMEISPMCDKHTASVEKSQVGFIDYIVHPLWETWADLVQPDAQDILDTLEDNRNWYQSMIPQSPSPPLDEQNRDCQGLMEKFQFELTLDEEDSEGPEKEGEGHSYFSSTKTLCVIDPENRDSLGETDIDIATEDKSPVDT
Outline: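 The readout is membrane depolarisation from a cAMP-sensing CNG channel, detected with a potential dye at ex 535/em 590. Cells were HEK293-derived (endogenous PDE-IV) at 1000 cells/well, titrated up to 22.9 uM final.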

[8] = biological target: Cytochrome P450 3A4 (Homo sapiens) (UniProt P08684); assay: qHTS Assay for Activators of Cytochrome P450 3A4 (AID 885); conditions: recombinant CYP3A4, Luciferin-PPXE luminescence, 60 min; series mostly up to 57.1 µM; also: nearly all actives have a fitted effect of over 65% in size
Sequence of Cytochrome P450 3A4 (Homo sapiens) (P08684 whole entry, looked up): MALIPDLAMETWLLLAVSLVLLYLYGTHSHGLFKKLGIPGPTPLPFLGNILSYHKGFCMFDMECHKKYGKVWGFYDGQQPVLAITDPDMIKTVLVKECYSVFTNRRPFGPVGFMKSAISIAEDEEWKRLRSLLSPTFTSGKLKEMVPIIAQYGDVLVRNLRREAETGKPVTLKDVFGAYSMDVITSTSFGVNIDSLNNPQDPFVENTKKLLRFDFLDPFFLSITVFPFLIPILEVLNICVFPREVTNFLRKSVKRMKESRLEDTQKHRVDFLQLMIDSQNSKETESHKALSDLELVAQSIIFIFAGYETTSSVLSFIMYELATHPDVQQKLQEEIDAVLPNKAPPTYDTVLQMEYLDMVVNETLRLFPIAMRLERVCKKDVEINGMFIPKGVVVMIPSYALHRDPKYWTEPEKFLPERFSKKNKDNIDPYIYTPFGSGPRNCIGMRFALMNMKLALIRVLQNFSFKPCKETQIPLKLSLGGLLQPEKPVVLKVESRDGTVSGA
Outline: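 Steps: enzyme/substrate mix dispensed; compound added, 10 min RT; NADPH regeneration solution added, 60 min RT; luciferin detection buffer stops reaction; 20 min later luminescence measured.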

[9] = biological target: Rap guanine nucleotide exchange factor 3 (Homo sapiens) (UniProt O95398); assay: Confirmatory qHTS for agonist of cAMP-regulated guanine nucleotide exchange factor 3 (EPAC1) (AID 1645881); conditions: EPAC1 Rap1B BODIPY-GDP exchange fluorescence; series mostly up to 154 µM;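 also: EPAC1 catalysed release of BODIPY-GDP from Rap1B seen as fluorescence loss; 100% = effect of cAMP agonist control; nearly all actives have a fitted effect of over 75% in size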
Sequence of Rap guanine nucleotide exchange factor 3 (Homo sapiens) (O95398 whole entry, looked up): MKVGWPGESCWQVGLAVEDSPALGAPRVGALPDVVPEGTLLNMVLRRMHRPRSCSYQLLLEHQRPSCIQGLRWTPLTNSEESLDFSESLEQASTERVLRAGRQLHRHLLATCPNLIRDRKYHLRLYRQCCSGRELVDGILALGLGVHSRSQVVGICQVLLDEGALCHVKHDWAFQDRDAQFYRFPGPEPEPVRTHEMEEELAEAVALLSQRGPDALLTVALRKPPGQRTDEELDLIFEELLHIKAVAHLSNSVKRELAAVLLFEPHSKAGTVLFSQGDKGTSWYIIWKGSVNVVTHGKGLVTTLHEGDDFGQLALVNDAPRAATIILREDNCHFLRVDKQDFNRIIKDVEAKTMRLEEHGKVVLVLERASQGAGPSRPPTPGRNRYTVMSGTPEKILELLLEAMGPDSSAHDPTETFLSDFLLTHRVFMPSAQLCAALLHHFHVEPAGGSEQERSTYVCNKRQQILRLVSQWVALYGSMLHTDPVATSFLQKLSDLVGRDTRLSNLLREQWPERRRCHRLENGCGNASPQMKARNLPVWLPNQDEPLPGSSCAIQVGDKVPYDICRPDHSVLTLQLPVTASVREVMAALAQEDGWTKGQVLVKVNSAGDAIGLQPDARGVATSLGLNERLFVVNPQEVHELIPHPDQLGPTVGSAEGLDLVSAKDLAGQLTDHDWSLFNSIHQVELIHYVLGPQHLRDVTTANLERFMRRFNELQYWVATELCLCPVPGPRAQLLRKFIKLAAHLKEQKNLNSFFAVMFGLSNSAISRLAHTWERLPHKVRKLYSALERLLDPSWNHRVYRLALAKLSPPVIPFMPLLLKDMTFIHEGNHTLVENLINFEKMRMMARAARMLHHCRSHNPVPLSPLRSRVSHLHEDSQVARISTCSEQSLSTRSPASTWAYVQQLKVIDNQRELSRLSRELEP

[10] = biological target: Rap guanine nucleotide exchange factor 4 (Homo sapiens) (UniProt Q8WZA2); assay: Confirmatory qHTS for agonist of cAMP-regulated guanine nucleotide exchange factor 4 (EPAC2) (AID 1645884); conditions: EPAC2 GEF activity, Rap1B-BODIPY-GDP fluorescence; series mostly up to 154 µM;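 also: nucleotide exchange releases bodipy-GDP from Rap1 and this lowers its fluorescence; % is scaled to controls: 0 for no effect and ±100 for the full control effect; nearly all actives have a fitted effect of over 65% in size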
Sequence of Rap guanine nucleotide exchange factor 4 (Homo sapiens) (Q8WZA2 whole entry, looked up): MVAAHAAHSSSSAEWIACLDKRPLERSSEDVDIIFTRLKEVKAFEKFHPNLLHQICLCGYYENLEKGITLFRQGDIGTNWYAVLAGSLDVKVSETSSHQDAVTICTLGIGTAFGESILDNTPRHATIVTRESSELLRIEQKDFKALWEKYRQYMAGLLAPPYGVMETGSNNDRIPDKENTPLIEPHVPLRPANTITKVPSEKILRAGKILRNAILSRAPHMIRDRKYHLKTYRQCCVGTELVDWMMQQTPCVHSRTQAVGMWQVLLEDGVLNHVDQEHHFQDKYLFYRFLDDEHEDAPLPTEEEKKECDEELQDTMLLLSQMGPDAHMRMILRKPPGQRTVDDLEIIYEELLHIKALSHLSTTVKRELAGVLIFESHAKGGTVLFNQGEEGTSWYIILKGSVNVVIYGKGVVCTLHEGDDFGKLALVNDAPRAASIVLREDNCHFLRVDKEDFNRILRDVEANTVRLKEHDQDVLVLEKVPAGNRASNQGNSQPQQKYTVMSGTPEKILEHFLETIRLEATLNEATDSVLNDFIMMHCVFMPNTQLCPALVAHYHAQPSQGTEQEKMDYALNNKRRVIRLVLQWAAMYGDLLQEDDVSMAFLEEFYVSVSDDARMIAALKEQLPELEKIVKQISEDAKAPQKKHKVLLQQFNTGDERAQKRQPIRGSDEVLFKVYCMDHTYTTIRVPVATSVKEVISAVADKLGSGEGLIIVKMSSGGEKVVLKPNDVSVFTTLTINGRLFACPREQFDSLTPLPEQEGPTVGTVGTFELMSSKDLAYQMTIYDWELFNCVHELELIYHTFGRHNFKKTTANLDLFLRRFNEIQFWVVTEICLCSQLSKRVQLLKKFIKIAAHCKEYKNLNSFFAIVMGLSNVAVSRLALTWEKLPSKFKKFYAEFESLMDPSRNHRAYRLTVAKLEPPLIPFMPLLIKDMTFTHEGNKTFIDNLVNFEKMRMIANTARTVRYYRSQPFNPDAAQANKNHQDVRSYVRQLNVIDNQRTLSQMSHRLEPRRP

[11] = biological target: Rap guanine nucleotide exchange factor 4 (Homo sapiens) (UniProt Q8WZA2); assay: Confirmatory qHTS for antagonist of cAMP-regulated guanine nucleotide exchange factor 4 (EPAC2) (AID 1645885); conditions: EPAC2 Rap1B-BODIPY-GDP exchange fluorescence, biochemical; series mostly up to 12.7 µM; also: nearly all actives have a fitted effect of over 25% in size; also: potency is read from the fitted curve at half-maximal effect; as to activity change, negative = inhibition: % is scaled to controls: 0 for no effect and ±100 for the full control effect
[12] = biological target: Rap guanine nucleotide exchange factor 3 (Homo sapiens) (UniProt O95398); assay: Counterscreen qHTS for antagonist of cAMP-regulated guanine nucleotide exchange factor 3 (EPAC1) (AID 1645888); conditions: Rap1B-BODIPY-GDP nucleotide exchange, fluorescence; series mostly up to 154 µM;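 also: fluorescence loss as bound BODIPY-GDP is released from Rap1B; % of control where 0% means no effect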
Outline: (§1)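 Rap1B–BODIPY-GDP (250 nM) with 50 uM GDP; compounds pin-transferred to 9.74 nM–152 uM final (activator) or from 7.32 nM upwards (inhibitor). Fluorescence Ex/Em 480/540 nm read at 5 and 30 min, then after adding cAMP or buffer, at room temperature.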

[13] = biological target: Rap guanine nucleotide exchange factor 3 (Homo sapiens) (UniProt O95398); assay: Counterscreen qHTS for agonist of cAMP-regulated guanine nucleotide exchange factor 3 (EPAC1) (AID 1645889); conditions: EPAC1 Rap1B-BODIPY-GDP exchange, fluorescence; series mostly up to 154 µM; also: % of control where 0% means no effect; nearly all actives have a fitted effect of over 40% in size
Outline: as §1

[14] = biological target: Cytochrome P450 3A4 (Homo sapiens) (UniProt P08684); assay: qHTS Assay for Inhibitors and Substrates of Cytochrome P450 3A4 (AID 884); conditions: recombinant CYP3A4, Luciferin-PPXE luminescence; series mostly up to 57.1 µM; also: potency is read from the fitted curve at half-maximal effect; nearly all actives have a fitted effect of over 50% in size
Outline: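 20 nM human CYP3A4 with 25 uM Luciferin-PPXE (at KM) in 200 mM KPO4, preincubated 10 min with compound; NADPH regeneration started a 60 min RT reaction. Luciferin detected by luminescence, normalized to 57 uM ketoconazole as full inhibition.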

[15] = Confirmation and Secondary Assay for Modulators of Hemoglobin Beta Chain Splicing at IVS2 654 locus (AID 910); conditions: HeLa EGFP-654 splicing reporter, GFP fluorescence, 48 h; series mostly up to 46.1 µM;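 also: HeLa cells stably carrying EGFP split by mutant beta-globin IVS2-654 intron; % of control where 0% means no effect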
Outline: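 HeLa cells stably expressing EGFP interrupted by β-globin IVS2-654 intron, seeded overnight in Opti-MEM/2% FCS, then treated 2 days at 37 °C. Restored splicing read as total peak GFP intensity per well by laser scanning cytometry (488 nm excitation, 500–520 nm emission); 500 nM antisense PNA as control.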

[16] = Confirmation and Secondary Assay for Modulators of Hemoglobin Beta Chain Splicing at IVS2 705 locus (AID 930); conditions: HeLa EGFP-705 splicing reporter, GFP fluorescence, 48 h; series mostly up to 46.1 µM;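 also: HeLa cells stably expressing the EGFP-705 splicing reporter; GFP fluorescence per well restored by corrected splicing of the IVS2-705 intron in EGFP; % of control where 0% means no effect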
Outline: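 First, HeLa EGFP-705 cells are seeded at 500/well in Optimem with 2% FCS and left overnight. Next, compound or DMSO is added for 2 days. Finally wells are laser-scanned and total peak GFP intensity scored.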

O=C(c1cc(C(F)(F)F)cc(C(F)(F)F)c1)N1CCC2(CCCN(c3ncccn3)C2)CC1
active: Potency [3] 31.6 µM | Potency [11] 44.1 µM
inactive: Potency [1] > 11.4 µM | activity change, negative = inhibition [2] -18.2% | outcome [4] | Potency [5] > 46 µM | Potency [6] | Potency [7] | outcome [8] | Potency [9] | Potency [10]

CCOC1=C2[C@@H](CN(S(=O)(=O)c3ccc(C)cc3)[C@H]2c2ccccc2Cl)[C@H]2C(=O)NC(=O)[C@H]2C1
inactive: Potency [9] | Potency [10] | Potency [12]

COc1cc(/C=C(\C#N)C(=O)Nc2ccccc2C(=O)O)cc(Cl)c1OC
inactive: Potency [9] | Potency [10] | Potency [11] | Potency [13]

Cc1oc2ccc(O)c(CN3CCCCC3)c2c1C(=O)Nc1cccc(C(F)(F)F)c1
inactive: Potency [9] | Potency [10] | Potency [12]

CCOC(=O)C1=C(C)N=c2s/c(=C/c3ccc(OCC(=O)O)cc3)c(=O)n2C1c1ccc(F)cc1 (stereo not drawn)
inactive: Potency [9] | Potency [10] | Potency [12]

Cc1ccc(C)c(NC(=O)CN(C)C(=O)c2ccccc2Cc2ccccc2)c1
inactive: Potency [9] | Potency [10] | Potency [12]

CCOc1ccc(S(=O)(=O)Nc2nc3ccccc3nc2-n2ccc(=NC(=O)c3cccs3)cc2)cc1
inactive: Potency [9] | Potency [10] | Potency [12]

O=C(NC1CC1)C1CCN(S(=O)(=O)c2cc([N+](=O)[O-])ccc2Cl)CC1
inactive: Potency [9] | Potency [10] | Potency [12]

Cc1ccc(-c2ccc(CN3C(C(C)C)C(=O)N(Cc4cn(CCC5OCCO5)nn4)CCS3(=O)=O)cc2)c(C)c1 (stereo not drawn)
inactive: Potency [9] | Potency [10] | Potency [12]

CN(CC(=O)Nc1ccc(F)cc1)C(=O)c1cc(-c2ccco2)nc2ccccc12
inactive: Potency [9] | Potency [10] | Potency [12]

CCCCn1nnnc1C(c1cc2ccccc2o1)N1CCN(c2ncccc2C#N)CC1 (stereo not drawn)
inactive: Potency [9] | activation [10] 8.35% [at 17.1 µM, percent relative to cAMP agonist control] | activity change, negative = inhibition [12] -7.87% [at 30.8 µM]

COCCCNC(=O)c1ccc2c3c(onc13)-c1ccccc1C2=O
inactive: Potency [9] | Potency [10] | Potency [12]

O=c1c(O)c(-c2ccccc2)oc2ccc3occc3c12
active: Potency [14] 3.16 µM | Potency [11] 5.55 µM
inactive: outcome [8] | Potency [15] | Potency [16] | Potency [9] | Potency [10]

COCCNc1nc(Oc2cccc(F)c2)c2sccc2n1
inactive: Potency [9] | Potency [10] | Potency [12]

CC(C)=CCc1c2c(c3occ(-c4ccc(O)cc4)c(=O)c3c1O)C=CC(C)(C)O2
inactive: outcome [8] | Potency [15] | Potency [16] | Potency [9] | Potency [10] | Potency [11]

C=CC[C@@H](Cc1ccc(F)cc1)C(=O)OC[C@@H]1CCCN1C(=O)[C@@H](CC=C)CC(=O)N(CCO)Cc1ccccc1
inactive: Potency [9] | Potency [10] | Potency [12]

CCN1CCN(c2ccc(S(=O)(=O)N3CCCCC3)cc2NC(=O)c2ccc([N+](=O)[O-])s2)CC1
inactive: Potency [9] | Potency [10] | Potency [12]

CCOc1ccccc1NC(=O)C1COc2ccccc2O1 (stereo not drawn)
inactive: Potency [9] | Potency [10] | Potency [12]

CC(C)n1c(CNC(=O)c2ccccc2F)nnc1SCC(=O)NC1CCCCC1
inactive: Potency [9] | Potency [10] | Potency [12]

COc1ccc(-c2sc3ccc(OC)cc3c2C#CCCO)cc1
inactive: Potency [9] | Potency [10] | Potency [12]

Cc1cc(NS(=O)(=O)c2ccc(NC(=S)NC(=O)/C=C/c3ccccc3)cc2)no1
inactive: Potency [9] | activation [10] 1.85% [at 17.1 µM, percent relative to cAMP agonist control] | activity change, negative = inhibition [12] -2.1% [at 30.8 µM]

CCCCC(=O)N(C)c1c(CC)nc2c(OCc3ccc(C(F)(F)F)cc3)cccn12
inactive: Potency [9] | activation [10] 3.08% [at 17.1 µM, percent relative to cAMP agonist control] | activity change, negative = inhibition [12] -15.6% [at 30.8 µM]

Clc1cccc(-c2nc3ccc(Cl)cn3c2Cc2ccsc2)c1
inactive: Potency [9] | Potency [10] | Potency [12]

Cc1ccc(S(=O)(=O)Oc2cccc(/C=N/Nc3ccc(C(=O)O)cc3)c2)cc1
inactive: Potency [9] | Potency [10] | Potency [12]

CC(C)CNC(=O)C1Nc2ccc(OC(F)(F)F)cc2C2C=CCC12 (stereo not drawn)
inactive: Potency [9] | Potency [10] | Potency [12]

O=c1cc(CN2CCN(S(=O)(=O)c3cccc(Cl)c3)CC2)c2ccc(O)cc2o1
inactive: Potency [9] | Potency [10] | Potency [12]

O=C(NC1(O)C(=O)c2ccccc2C1=O)c1ccccc1
inactive: Potency [9] | Potency [10] | Potency [12]

Cc1ccc(/C=C2/SC(=S)N(c3ccc(S(=O)(=O)Nc4nccs4)cc3)C2=O)cc1
inactive: Potency [9] | Potency [10] | Potency [12]

Cc1cc(NC(=O)CS(=O)(=O)c2cn(Cc3cccc(Br)c3)c3ccccc23)no1
inactive: Potency [9] | Potency [10] | Potency [12]
